According to PubChem BioAssay AID1851 (National Center for Advancing Translational Sciences (NCATS), 2009):
Out of some 16,000 compounds screened, about 5,100 (32%) were called active. Roughly 25% stayed inconclusive and do not appear here. Calls come from the whole dose curve; as a rule, active = well fitted curve in the direction sought with a large enough effect; inconclusive = small, poorly fitted or top-dose-only effect, or effect the other way; inactive = no such curve, though single readings can be large or run the other way. This is one part of the list.

Biological target: Cytochrome P450 3A4 (Homo sapiens) (UniProt P08684)
Assay: Cytochrome panel assay with activity outcomes
Settings: recombinant CYP, pro-luciferin dealkylation, luminescence, p450-cyp3a4; series mostly up to 57.1 µM
% is set by controls: 0 for no effect and ±100 for the full control effect.

Cytochrome P450 3A4 (Homo sapiens), sequence (P08684 whole entry, looked up): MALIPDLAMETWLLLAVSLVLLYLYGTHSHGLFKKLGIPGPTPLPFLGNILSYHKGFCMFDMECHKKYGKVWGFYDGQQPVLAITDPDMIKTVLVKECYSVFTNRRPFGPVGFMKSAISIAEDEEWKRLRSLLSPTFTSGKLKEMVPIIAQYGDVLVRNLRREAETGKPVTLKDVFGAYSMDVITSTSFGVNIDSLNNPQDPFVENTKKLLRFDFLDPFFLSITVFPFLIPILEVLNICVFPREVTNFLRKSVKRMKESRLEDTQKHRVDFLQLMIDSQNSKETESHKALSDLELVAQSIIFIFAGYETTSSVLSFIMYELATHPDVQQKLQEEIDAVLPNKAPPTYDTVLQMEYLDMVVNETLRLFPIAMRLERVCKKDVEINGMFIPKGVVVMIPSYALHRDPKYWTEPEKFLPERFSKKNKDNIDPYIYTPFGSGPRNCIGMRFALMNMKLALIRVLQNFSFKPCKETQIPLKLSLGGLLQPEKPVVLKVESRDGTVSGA

AC50, active:
COc1cccc(Nc2ncc3nc(C)c(=O)n(C4CC4)c3n2)c1 6.31 µM
CCn1c(SCC(=O)NC2CCCc3ccccc32)nnc1-c1cccs1 (stereo not given) 2.82 µM
Cc1ccc(/C=C/C(=O)NC(=S)Nc2ccccc2C(=O)NC2CCCCC2)cc1 8.91 µM
COc1cccc(-c2ccc3ncnc(NC4CC4)c3c2)c1 2 µM
CN(C)Cc1ccccc1-c1cncnc1NC1CC1 12.6 µM
CCOc1ccc(C(=O)CN2CCN(S(=O)(=O)c3ccc(F)cc3)CC2)cc1 6.31 µM
COc1cccc(-c2cc(C(F)(F)F)n3ncc(S(=O)(=O)c4ccccc4)c3n2)c1 3.98 µM
CN1CCN(CCC=C2c3ccccc3Sc3ccc(S(=O)(=O)N(C)C)cc32)CC1 12.6 µM
CCCCc1ccc(-c2csc(/C(C#N)=C/c3ccc(C)o3)n2)cc1 12.6 µM
Cn1c(CNC(=O)Nc2ccccc2)nnc1SCc1ccccc1 14.1 µM
CCc1c2c(nc3cccc(C(C)C)c13)-c1cccc(=O)n1C2 15.8 µM
CN(Cc1ccco1)c1ncnc2ccc(-c3ccccc3Cl)cc12 15.8 µM
O=C(Nc1ccccc1C(=O)NCCc1ccccc1)c1ccco1 14.1 µM
COc1ccccc1CC(=N)N1C[C@@H]2C(=O)CCC(c3ccccc3)(c3ccccc3)[C@@H]2C1 3.16 µM
CCCn1nc2cc(C(=O)NCCCCc3ccccc3)ccc2c1OCC 15.8 µM
COc1ccc(/C(O)=C2/C(=O)C(=O)N(Cc3cccnc3)C2c2ccco2)cc1OC (stereo not given) 14.1 µM
COc1ccc(Br)cc1/C=C/C(=O)Nc1c(C)cccc1C 4.47 µM
O=C(Nc1cc(-c2nc3ccccc3s2)ccc1Cl)c1ccc2c(c1)OCO2 2.24 µM
COc1ccccc1NC(=O)COC(=O)c1ccc(S(=O)(=O)NCc2ccco2)cc1 28.2 µM
COc1ccccc1-c1nc(N(C)Cc2ccco2)c2ccccc2n1 7.94 µM
COCCCNC(=O)C1C2C=CC3(CN(Cc4ccc(C)cc4)C(=O)C13)O2 (stereo not given) 7.94 µM
COc1cc(C)nc(N2CCCC(C(=O)Nc3cc(Cl)ccc3OC)C2)n1 (stereo not given) 7.08 µM
CCOc1ccc(CCNC(=O)C2CC(=O)N(C3CCCC3)C2)cc1OCC (stereo not given) 14.1 µM

AC50, inactive:
COc1ccccc1-c1cc(NCc2cnc(C)cn2)ncn1
CN(C)C(=O)c1ccc(-c2cncnc2NC2CCNCC2)cc1
FC(F)(F)c1ccccc1-c1cc(NCc2cccs2)ncn1
Cc1ncc([N+](=O)[O-])n1CCO
Cc1[nH]n2c(=O)c(C#N)c(-c3ccccc3)nc2c1-c1ccccc1
O=C(ON=C1CCN(S(=O)(=O)c2ccccc2)CC1)c1ccccc1
c1ccc2c(NC3CCNCC3)nc(-c3ccoc3)nc2c1
COc1ccc(NC(=O)N2CC3(CCN(C(=O)c4ccco4)CC3)C2)cc1
Cc1scc2c1N(C(=O)CN1CCN(C)CC1)c1ccccc1NC2=O
CC(=O)NC1(c2ccc(F)cc2)CCN(C(=O)Nc2ccc(F)cc2F)CC1
C[N+]1(C)C[C@@H](O)C[C@@H]1C(=O)[O-]
CCOC(=O)N1CCN(C(=O)c2ccc(OC)c(OC)c2)CC1
O=C1CCCN1CC(O)CS(=O)(=O)c1ccccc1 (stereo not given)
CSc1nc(O)c(Cc2ccccc2)c(=O)[nH]1
NS(=O)(=O)c1cccc2c1c([N+](=O)[O-])cc1nc(O)c(O)nc12
Cc1cc(Oc2ccc(-c3ccccc3)cc2)nc(N2CCOCC2)n1
COCC(=O)N1CCC2(CCN(Cc3ccccc3)CC2)CC1
FC(F)(F)c1ccccc1-c1nc(NC2CCNCC2)c2ccccc2n1
CC(C)(C)C(=O)OCc1cn(-c2ccc(Cl)cc2)nn1

activity, negative = inhibition, inactive:
CC1=C(C(=O)Nc2ccccc2)C(c2ccco2)NC(=S)N1 (stereo not given) 0.933% [at 2.29 µM]
NS(=O)(=O)c1cc2c(cc1Cl)=NC(CCC(=O)O)=NS=2(=O)O 15.3% [at 11.4 µM]
O=C(NCCc1ccc(O)cc1)c1ccc(Cl)cc1 1.62% [at 2.29 µM]
CC(=O)Nc1ccc2c(c1)/C(=C/c1ccc([N+](C)(C)C)cc1)c1ccccc1-2 -11.9% [at 11.4 µM]
CCCS(=O)(=O)N1CCCC(C(=O)NCc2cccnc2)C1 (stereo not given) -7.24% [at 2.29 µM]
C=CCOc1ccccc1OC[C@H](O)CNC(C)C -0.918% [at 25.6 µM]
C=CC[C@@H]1C=C[C@H](ON=C(C)C)[C@H](CO)O1 -13.4% [at 11.4 µM]
CCOC(=O)C1=C(C)NC2=C(C(=O)C(C(=O)OCC)C(c3ccc(OC)cc3)C2)C1c1ccccn1 (stereo not given) -13.7% [at 2.29 µM]
O=S1(=O)N[C@H]2CC[C@@H]3NS(=O)(=O)N[C@H]4CC[C@H](N1)N4S(=O)(=O)N23 5.02% [at 11.4 µM]
C[C@]12CC[C@H]3c4ccc(O)cc4CC[C@@H]3[C@H]1C/C(=N/O)[C@H]2O -4.59% [at 11.4 µM]
CC1(C)OCC([C@H](O)C2=CCCCC2=O)CO1 -7.04% [at 11.4 µM]
NC(=O)NC(=O)[C@H]1CCCC[C@@H]1C(=O)O 2.92% [at 11.4 µM]
CCOC(=O)N1N=C(c2ccccc2)CC1(O)C(F)(F)F (stereo not given) 2.59% [at 11.4 µM]
Cn1c(=O)c2[nH]c(/N=N\N3CCN(CCO)CC3)nc2n(C)c1=O -17% [at 11.4 µM]
FC(F)(F)c1cc(Sc2ccccc2)nc(-c2ccccn2)n1 22.3% [at 11.4 µM]
CN(C)CCSCCO -12.3% [at 11.4 µM]
CCN(CC)CC[n+]1ccc2c(C)c3[nH]c4ccccc4c3c(C)c2c1 -16.9% [at 11.4 µM]
Cc1cc(C)c2nc3c(c([C@H](O)[C@@H]4CCCCN4)c2c1)CC/C3=C/c1ccc(Cl)cc1 -1.86% [at 11.4 µM]
